Results: PubChem BioAssay (Tox21)
Several values for one entry are separate records, joined by “and”; a condition that tells them apart may be missing. Identical values can stand only once. Results filed as inconclusive are left out. Activity calls are given as the source filed them. Unless noted, the call rests on the fitted dose curve; in most records, active means well fitted curve in the direction sought with a large enough effect in the repeat runs; inconclusive means weak or mixed curves; inactive means no such curve, though single readings can be large; an effect the other way counts as inactive or inconclusive.

What was measured:
[1] = qHTS assay to identify small molecule antagonists of the glucocorticoid receptor (GR) signaling pathway - cell viability counter screen (AID 720693); further: nearly all actives have a fitted effect of over 55% in size
[2] = qHTS assay for identifying genotoxic compounds that show differential cytotoxicity against isogenic chicken DT40 cell lines with known DNA damage response pathways - wild type cell line (AID 743012); further: nearly all actives have a fitted effect of over 60% in size; further: potency means the concentration at half of the fitted maximal effect
Procedure, shortened: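 Using parental DT40 (300 cells/well), compounds delivered in DMSO incubate 40 h at 37 C/5% CO2. CellTiter-Glo reagent then stands 30 min at room temperature, and luminescence gives cell viability.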

[3] = qHTS assay to identify small molecule antagonists of the androgen receptor (AR) signaling pathway - cell viability counter screen (AID 743033; further: nearly all actives have a fitted effect of over 45% in size; further: potency means the concentration at half of the fitted maximal effect)
[4] = qHTS assay to identify small molecule antagonists of the thyroid receptor (TR) signaling pathway - cell viability counter screen (AID 743064); further: nearly all actives have a fitted effect of over 50% in size; further: potency means the concentration at half of the fitted maximal effect
Procedure, shortened: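 GH3.TRE-Luc rat pituitary cells dosed after 4 hr plating, co-stimulated with T3 at 1 nM final, incubated 23.5 h at 37 C. Viability measured in the same wells by CellTiter-Fluor fluorescence after 30 min further at 37 C.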

[5] = qHTS assay to identify small molecule antagonists of the thyroid receptor (TR) signaling pathway (AID 743065); further: nearly all actives have a fitted effect of over 55% in size; further: potency means the concentration at half of the fitted maximal effect; on activity, negative = inhibition: series mostly up to about 70 µM
Procedure, shortened: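 Antagonism measured as loss of luciferase signal in GH3 cells stably carrying a TRE-luciferase reporter, co-treated with compound and T3 (1 nM final) for 23.5 h at 37 C. Viability was read in the same well by CellTiter-Fluor.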

[6] = qHTS assay to identify small molecule antagonists of the androgen receptor (AR) signaling pathway using the MDA cell line - cell viability counter screen (AID 743041; further: nearly all actives have a fitted effect of over 45% in size; further: potency means the concentration at half of the fitted maximal effect)
Procedure, shortened: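 Cells were plated at 3,000 per well and left 5 h. Compounds in DMSO were then pinned in, followed by R1881. After 16 h at 37C, CellTiter-Fluor fluorescence gave viability.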

[7] = qHTS assay for identifying genotoxic compounds that show differential cytotoxicity against isogenic chicken DT40 cell lines with known DNA damage response pathways - Rev3 mutant cell line (AID 743014); further: nearly all actives have a fitted effect of over 55% in size; further: potency means the concentration at half of the fitted maximal effect
[8] = qHTS assay for identifying genotoxic compounds that show differential cytotoxicity against isogenic chicken DT40 cell lines with known DNA damage response pathways - Rad54/Ku70 mutant cell line (AID 743015); further: nearly all actives have a fitted effect of over 60% in size; further: potency means the concentration at half of the fitted maximal effect
[9] = molecular target: Androgen receptor (Homo sapiens) (UniProt P10275); experiment: qHTS assay to identify small molecule antagonists of the androgen receptor (AR) signaling pathway (AID 743035; active means well fitted inhibition curve with a large enough effect in the signal ratio in the repeat runs, not every such curve was filed as active; the % refers to the signal ratio)
Sequence of Androgen receptor (Homo sapiens) (P10275 whole entry, looked up): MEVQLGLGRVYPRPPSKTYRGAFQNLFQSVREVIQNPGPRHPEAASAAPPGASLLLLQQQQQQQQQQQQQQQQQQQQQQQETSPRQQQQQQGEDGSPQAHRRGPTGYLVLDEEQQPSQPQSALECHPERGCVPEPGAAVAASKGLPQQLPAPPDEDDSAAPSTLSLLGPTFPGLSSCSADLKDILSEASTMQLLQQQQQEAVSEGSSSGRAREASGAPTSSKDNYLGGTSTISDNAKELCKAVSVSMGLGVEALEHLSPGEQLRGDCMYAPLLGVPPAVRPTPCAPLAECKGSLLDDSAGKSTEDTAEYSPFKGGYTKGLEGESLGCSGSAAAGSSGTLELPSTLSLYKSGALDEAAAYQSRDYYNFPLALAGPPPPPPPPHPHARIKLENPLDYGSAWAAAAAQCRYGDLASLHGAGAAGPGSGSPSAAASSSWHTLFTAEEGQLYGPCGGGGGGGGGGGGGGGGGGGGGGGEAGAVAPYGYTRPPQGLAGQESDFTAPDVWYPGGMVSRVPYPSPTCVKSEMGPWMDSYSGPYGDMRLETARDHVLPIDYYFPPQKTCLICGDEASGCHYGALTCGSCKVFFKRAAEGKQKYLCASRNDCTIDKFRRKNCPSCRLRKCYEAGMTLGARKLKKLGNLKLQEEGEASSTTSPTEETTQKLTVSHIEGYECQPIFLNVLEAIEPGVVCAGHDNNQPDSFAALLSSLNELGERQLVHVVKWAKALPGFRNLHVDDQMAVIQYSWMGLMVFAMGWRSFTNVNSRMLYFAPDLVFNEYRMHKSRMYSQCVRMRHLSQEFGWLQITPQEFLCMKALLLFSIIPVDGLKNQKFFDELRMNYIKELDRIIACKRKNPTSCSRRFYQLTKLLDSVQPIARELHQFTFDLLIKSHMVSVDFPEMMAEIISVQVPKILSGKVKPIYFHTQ
Procedure, shortened: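 Using qHTS, AR-UAS-bla GripTite HEK293 cells received compound, then R1881, and were cultured 16 h at 37C/5% CO2 before a 2 h room-temperature LiveBLAzer B/G FRET substrate step and fluorescence measurement.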

[10] = molecular target: Androgen receptor (Homo sapiens) (UniProt P10275); experiment: qHTS assay to identify small molecule agonists of the androgen receptor (AR) signaling pathway using the MDA cell line (AID 743040; further: nearly all actives have a fitted effect of over 20% in size)
Procedure, shortened: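 Cells plated, 5 h at 37C/0% CO2; compound or DMSO pinned; 16 h at 37C; ONE-Glo added; luminescence measured after 30 min at room temperature. Reporter line: MDA-kb2 with MMTV-luciferase responsive to AR and GR.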
On the % scale 0 is the no-effect control and ±100 the full control effect.

O=C(O)CNc1ccccc1
inactive: Potency [1] | Potency [2] | Potency [3] | Potency [4] | Potency [5]

CC/C=C/CCO
inactive: Potency [1] | Potency [2] | Potency [3] | Potency [6] | Potency [4] | Potency [5]

CCc1c(C)[nH]c2c1C(=O)C(CN1CCOCC1)CC2 (stereo not given)
inactive: Potency [1] | Potency [7] | Potency [8] | Potency [3] | Potency [6] | Potency [4] | Potency [5]

C=C(C)C(=O)OCCCCCCCCCCOC(=O)C(=C)C
active: Potency [7] 30.6 µM
inactive: Potency [1] | Potency [3] | Potency [6] | Potency [4] | Potency [5]

O=C1c2ccccc2C(=O)C1c1ccc2cc(S(=O)(=O)O)cc(S(=O)(=O)O)c2n1
active: Potency [6] 52.5 µM | Potency [4] 33.1 µM
inactive: Potency [1] | Potency [2] | Potency [3] | Potency [5]

CCCCCCCCS
inactive: Potency [1] | Potency [7] | Potency [3] | Potency [6] | Potency [5]

COC=O
active: Potency [7] 4.48 µM
inactive: viability change, negative = cytotoxic [1] -0.963% [at 7.04 µM] | activity change, negative = cytotoxicity [3] -27.8% [at 7.04 µM] | viability change, negative = cytotoxic [6] 12.8% [at 8.47 µM] | activity change, negative = cytotoxic [4] 17.8% [at 8.44 µM] | activity, negative = inhibition [5] 9.66% [at 8.44 µM]

c1ccc(-c2ccc(-c3ccccc3)cc2)cc1
inactive: Potency [1] | Potency [7] | Potency [8] | Potency [3] | Potency [6] | Potency [4] | Potency [5]

O=c1[nH]nc(-c2ccc([N+](=O)[O-])o2)o1
inactive: Potency [1] | Potency [3] | Potency [5]
active: Potency [7] 19.3 µM

O=C(O)c1cc(C(=O)O)c(C(=O)O)cc1C(=O)O
inactive: Potency [1] | Potency [7] | Potency [3] | Potency [9] | outcome [10] | Potency [6] | Potency [4] | Potency [5]

O=C1c2ccccc2C(=O)C1c1ccc2ccccc2n1
active: Potency [8] 1.91 µM
inactive: Potency [1] | Potency [7] | Potency [3] | Potency [6] | Potency [4] | Potency [5]

O=C(O)c1ccc2c(c1)nc(C(=O)NC1CCN(C3CC3)CC1)n2Cc1cc(-c2ccc(Cl)s2)on1
inactive: Potency [1] | Potency [7] | Potency [3] | Potency [6] | Potency [4] | Potency [5]

Cc1c(N=C=O)cccc1N=C=O
inactive: Potency [1] | Potency [7] | Potency [3] | Potency [9] | outcome [10] | Potency [4] | Potency [5]

Cc1nc(C)c(C)nc1C
inactive: Potency [1] | Potency [7] | Potency [3] | Potency [9] | outcome [10] | Potency [6] | Potency [4] | Potency [5]

CCOc1ccccc1O
inactive: Potency [1] | Potency [2] | Potency [3] | Potency [4] | Potency [5]

CC/C=C\CCO
inactive: Potency [1] | Potency [7] | Potency [8] | Potency [3] | Potency [6] | Potency [4] | Potency [5]

CCCCCCC/C=C/C=O
inactive: Potency [1] | Potency [7] | Potency [3] | Potency [6] | Potency [4]

Oc1ccc(CCNCCCCCCNCCc2ccccc2)cc1O
active: Potency [2] 13.3 µM | Potency [4] 29.8 µM | Potency [5] 26.6 µM
inactive: Potency [1] | Potency [3]

C=CC(C)(O)CC/C=C(/C)CCC=C(C)C (stereo not given)
active: Potency [8] 61.1 µM
inactive: Potency [1] | Potency [3] | Potency [6] | Potency [4] | Potency [5]

CCCCCCCCNC
inactive: Potency [2] | Potency [7] | Potency [8] | Potency [3] | Potency [6] | Potency [4] | Potency [5]

O=C(O)c1ccccc1[N+](=O)[O-]
inactive: Potency [2] | Potency [7] | Potency [8] | Potency [3] | Potency [6] | Potency [4] | Potency [5]

C=CC(=O)NC(C)(C)C
inactive: Potency [1] | Potency [8] | Potency [3] | Potency [6] | Potency [4] | Potency [5]

CCCCOC(=O)C(C)Oc1ccc(Oc2ccc(C(F)(F)F)cn2)cc1 (stereo not given)
inactive: Potency [1] | Potency [3] | Potency [4] | Potency [5]

CC(C)(C(=O)O)c1ccc(C(O)CCCN2CCC(C(O)(c3ccccc3)c3ccccc3)CC2)cc1 (stereo not given)
inactive: Potency [1] | Potency [3] | Potency [6] | Potency [4] | Potency [5]

CC(C)=CCC/C(C)=C/C=N/O
inactive: Potency [1] | Potency [3] | Potency [4] | Potency [5]

COc1ccc(C(=O)Nc2ccccc2)cc1[N+](=O)[O-]
inactive: Potency [1] | Potency [3] | Potency [6] | Potency [4] | Potency [5]

CCCCCCCCCCCCSCCOCCO
inactive: Potency [1] | Potency [8] | Potency [3] | Potency [6] | Potency [4] | Potency [5]

O=Cc1ccc([N+](=O)[O-])cc1
active: Potency [8] 48.9 µM
inactive: Potency [1] | Potency [3] | Potency [6] | Potency [4] | Potency [5]

C[C@]12CCC(=O)C=C1[C@@H]1C[C@@H]1[C@H]1[C@@H]3[C@@H]4C[C@@H]4[C@@]4(CCC(=O)O4)[C@@]3(C)CC[C@@H]12
active: Potency [2] 9.44 µM | Potency [7] 11.9 µM | Potency [5] 21.1 µM
inactive: Potency [3] | Potency [6]

C/C(=C(\CCO)SS/C(CCO)=C(\C)N(C=O)Cc1cnc(C)nc1N)N(C=O)Cc1cnc(C)nc1N
inactive: Potency [1] | Potency [8] | Potency [3] | Potency [4] | Potency [5]

O=C(O)c1ccccc1-n1cc(C(=O)O)c(=O)c2cc(Nc3c(F)cc(F)cc3Cl)c(Cl)cc21
inactive: Potency [1] | Potency [8] | Potency [3] | Potency [6] | Potency [4] | Potency [5]

CC(C)C[C@H](NC(=O)[C@H](Cc1ccccc1)NC(=O)c1cnccn1)B(O)O
active: Potency [2] 13.3 nM and 11.9 nM | Potency [7] 13.3 nM and 9.4 nM | Potency [8] 11.9 nM and 10.6 nM | Potency [3] 0.0076 µM | Potency [4] 18.8 nM and 11.9 nM | Potency [5] 23.7 nM and 16.8 nM

Cc1ccc2ccccc2c1[N+](=O)[O-]
inactive: Potency [1] | Potency [3] | Potency [4] | Potency [5]

CO[C@@H]1COCC[C@@H]1N[C@@H]1CC[C@@](C(=O)N2CCc3ncc(C(F)(F)F)cc3C2)(C(C)C)C1
inactive: Potency [1] | Potency [3] | Potency [6] | Potency [4]

O=C(N[C@@H](Cc1ccccc1)[C@@H](O)C(=O)N1C[C@@H](O)[C@@H](O)C1)c1cc2cc(Cl)ccc2[nH]1
active: Potency [5] 61.1 µM
inactive: Potency [1] | Potency [6]

[O-][n+]1ccc(Cl)cc1
inactive: Potency [1] | Potency [8] | Potency [3] | Potency [6] | Potency [4] | Potency [5]

CC1(C)[C@@H]2CC[C@]3(C2)[C@@H]1C(=O)CCC3(C)C
inactive: Potency [1] | Potency [3] | Potency [9] | outcome [10] | Potency [4] | Potency [5]

CCN(CCCCOC(=O)c1ccc(OC)c(OC)c1)C(C)Cc1ccc(OC)cc1 (stereo not given)
inactive: Potency [1] | Potency [8] | Potency [3] | Potency [6] | Potency [4]

NCCOCCOCCN
inactive: outcome [10] | Potency [4]
active: Potency [2] 24.3 µM

Cc1c(Cl)cccc1Nc1ccccc1C(=O)O
active: Potency [5] 13.3 µM
inactive: Potency [1] | Potency [7] | Potency [6]

COC(=O)Cc1cccc2ccccc12
inactive: Potency [1] | Potency [3] | outcome [10] | Potency [6]

O=C(Nc1ccc2c(c1)Cc1ccccc1-2)C(F)(F)F
inactive: Potency [1] | Potency [3] | Potency [6] | Potency [4] | Potency [5]
active: Potency [8] 54.5 µM

Oc1ccc(Oc2ccccc2)cc1
active: Potency [2] 20.6 µM | Potency [8] 36.6 µM | Potency [4] 41 µM | Potency [5] 20.6 µM
inactive: Potency [3]

O=C(OCCOCCOCCOC(=O)c1ccccc1)c1ccccc1
inactive: Potency [1] | Potency [3] | Potency [6] | Potency [4] | Potency [5]

CNc1ccccc1
inactive: Potency [2] | Potency [7] | Potency [8] | Potency [3] | Potency [6] | Potency [4] | Potency [5]

O=c1[nH][nH]c2ccccc12
inactive: Potency [1] | Potency [8] | Potency [3] | outcome [10] | Potency [6] | Potency [4] | Potency [5]

N#Cc1ccc(CC(=O)c2cccc(C(F)(F)F)c2)cc1
inactive: Potency [1] | Potency [3] | Potency [4] | Potency [5]

CS(C)=O
inactive: Potency [1] | Potency [3] | Potency [6] | Potency [4] | Potency [5]

CC(C)=CCCC(C)C=O (stereo not given)
active: Potency [8] 61.1 µM
inactive: Potency [1] | Potency [3] | Potency [6] | Potency [4] | Potency [5]

S=c1[nH][nH]c(=S)s1
inactive: Potency [1] | Potency [7] | Potency [6] | Potency [4] | Potency [5]

O=C1CCCN1CCO
inactive: Potency [1] | Potency [6] | Potency [4] | Potency [5]

C[C@H](CN1CCCC1)C(=O)c1ccc(C(F)(F)F)cc1
inactive: Potency [3] | Potency [4]
active: Potency [2] 6.68 µM | Potency [5] 26.6 µM

N#C[C@@H]1CC(F)(F)CN1C(=O)CNC1CC2CCC(C1)N2c1ncccn1 (stereo not given in full)
inactive: Potency [1] | Potency [3] | Potency [9] | outcome [10] | Potency [6] | Potency [4]

C=C[Si]1(C)O[Si](C)(C=C)O[Si](C)(C=C)O[Si](C)(C=C)O1 (stereo not given)
inactive: Potency [1] | Potency [3] | Potency [6] | Potency [4] | Potency [5]

O=P(c1ccccc1)(c1ccccc1)c1ccccc1
inactive: Potency [1] | Potency [3] | Potency [4]
active: Potency [8] 61.1 µM
